Laboratory results as given in the OligoGym collection.

What follows are sequences tested against ODF3L1 (assay: pooled miR-30 sensor sort-seq; sequence = guide strand). Conditions: shRNA.
Note: reference of the scale not given here.

Question: TAAGCTGGTGCCTTGAACATGG was tested. Which sensor-assay potency score (higher = more potent) did it give?
Answer: 0.328

Question: How did the sensor-assay potency score (higher = more potent) turn out when ACATCCTCCTTGTAGAACCAGT was run?
Answer: -1.04

Question: For TAGCAGGGAGCAGCTCGGCTGA, which sensor-assay potency score (higher = more potent) is on record?
Answer: -1.48

Question: TGATCTATGTAGCCCGTGCAGG was tested. Which sensor-assay potency score (higher = more potent) did it give?
Answer: -1.19

Question: TTGAACATGGAGATGTCATGAT was tested. Which sensor-assay potency score (higher = more potent) did it give?
Answer: 0.585

Question: TCATGATCTATGTAGCCCGTGC was tested. Which sensor-assay potency score (higher = more potent) did it give?
Answer: -0.361

Question: How did the sensor-assay potency score (higher = more potent) turn out when ATCTTCTCAAAGTAGTACTGGC was run?
Answer: -0.892

Question: Which sensor-assay potency score (higher = more potent) does the source give for TCTGCTACTAGAAATCTTGGTC here?
Answer: 0.655

Question: For TTGTGCACAGTGACCTGCTGGA, which sensor-assay potency score (higher = more potent) is on record?
Answer: 0.448

Question: With TCCTTGTAGAACCAGTTCTTGT as the sequence, how does the sensor-assay potency score (higher = more potent) read?
Answer: -1.85

These sequences were tested against ODF4 in the same assay as above. Conditions: shRNA.

Question: For TTCTACTGAGCCGAAACTGCTG, which sensor-assay potency score (higher = more potent) is on record?
Answer: -0.397

Question: How did the sensor-assay potency score (higher = more potent) turn out when TCTCTTTCTCCTTCTGACCTGG was run?
Answer: -0.166

Question: How did the sensor-assay potency score (higher = more potent) turn out when TTGGTCTCTTTCTCCTTCTGAC was run?
Answer: -0.95

Question: Which sensor-assay potency score (higher = more potent) does the source give for TATAGGATAAGCACCAGCCAAC here?
Answer: -1.15

Question: TCTTCTACTGAGCCGAAACTGC was tested. Which sensor-assay potency score (higher = more potent) did it give?
Answer: -1.39

Question: Which sensor-assay potency score (higher = more potent) does the source give for TCTACTGAGCCGAAACTGCTGC here?
Answer: 0.472

Question: Which sensor-assay potency score (higher = more potent) does the source give for TTGAAGTAGCAAAGGATCGCGC here?
Answer: 0.0925

Question: With TTCCAGGTCTCTGATGTTGGTC as the sequence, how does the sensor-assay potency score (higher = more potent) read?
Answer: -1.05

Question: For TCTGTGATCGTCTGTGCCCTTG, which sensor-assay potency score (higher = more potent) is on record?
Answer: -0.736

Question: Which sensor-assay potency score (higher = more potent) does the source give for TAGCAAAGGATCGCGCAGGTGA here?
Answer: -0.209
